This is a sample that favours compounds with a hit; in the whole collection about 9.3% have one here.
Rab9 promoter act – qHTS Assay for Rab9 Promoter Activators. Huh7 Rab9 promoter-luciferase reporter, luminescence, 24 h. Potency, µM (highest dose often 9.22 µM), for the others: at the highest dose activation, negative = inhibition, hits mostly activators. 320,000 compounds, 2.8% hits. AID 485297, 2010; note: % of control where 0% means no effect; nearly all actives have a fitted effect of over 60% in size
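Huh7 cells stably carrying Rab9 promoter–luciferase reporter, plated 1500 cells/well, compound added after 2 h and incubated 24 h at 37 °C; luciferase luminescence then read after 10 min with detection reagent.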
ELG1 repair inh – qHTS screen for small molecules that inhibit ELG1-dependent DNA repair in human embryonic kidney (HEK293T) cells expressing luciferase-tagged ELG1; 330,000 compounds, 2.3% hits; HEK293T ELG1-luciferase reporter, luminescence, 16 h; DNA damage induced by 5-fluorouridine; Potency, µM (series often up to 46.1 µM), inactives show at the top dose activity change, negative = inhibition, hits mostly inhibitors; note: % is set by controls: 0 for no effect and ±100 for the full control effect; nearly all actives have a fitted effect of over 55% in size
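Reporter activity after DNA damage by 5-fluorouridine is monitored. Compound-treated cells incubate 16 hr at 37 °C, then ONE-Glo is added for 30 min before luminescence reading.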
NPC1 prom act – qHTS Assay for NPC1 Promoter Activators | Huh7 NPC1 promoter luciferase reporter, 24 h | Potency, µM (highest dose often 9.22 µM), for the others: top-dose activation, usual class: activators | 320,000 compounds, 2.4% hits | AID 485313, 2010; note: % of control where 0% means no effect; nearly all actives have a fitted effect of over 60% in size
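Luminescence from an NPC1 promoter-driven luciferase reporter in stably transfected Huh7 cells was measured after 24 h compound treatment at 37 °C, followed by 10 min ambient incubation with luciferase detection reagent.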
ELG1 genotox – qHTS screen for small molecules that induce genotoxicity in human embryonic kidney (HEK293T) cells expressing luciferase-tagged ELG1 | HEK293T ELG1-luciferase reporter, luminescence, 16 h | Potency, µM (titrated, usually from 46 µM), for the others: at the highest dose activity change, positive = activation, hits mostly activators | 330,000 compounds, 1.3% hits | AID 504466, 2011; note: % of control where 0% means no effect; nearly all actives have a fitted effect of over 60% in size
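After overnight (16 hr) compound treatment at 37 °C, ELG1-luciferase HEK293T cells were lysed with ONE-Glo; luminescence quantified 30 min later at room temperature.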
SMN2 splice up – qHTS Assay for Enhancers of SMN2 Splice Variant Expression | HEK293 SMN2-luciferase splicing reporter, luminescence, 30-36 h | Potency, µM (top dose mostly 46.1 µM), for the others: top-dose activity change, positive = activation, actives largely listed as activators | 210,000 compounds, 2.8% hits | AID 1458, 2008; note: % of control where 0% means no effect; nearly all actives have a fitted effect of over 55% in size
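qHTS luciferase splicing reporter: luminescence rises when SMN2 exon 7 is included in transfected HEK293 cells. Compound exposure lasted 30-36 h at 37C, with 4.5 mM final sodium butyrate as control, followed by a ONE-Glo read.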
FLuc counter – qHTS profiling assay for firefly luciferase inhibitor/activator using purifed enzyme and Km concentrations of substrates (counterscreen for miR-21 project); Potency, µM (series often up to 57.5 µM), inactives show at the highest dose activity change, negative = inhibition, hits mostly inhibitors; 360,000 compounds, 6.9% hits; purified FLuc, Km substrates, luminescence inhibition;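 note: plate controls were vehicle for no effect and reference inhibitor for full effect; nearly all actives have a fitted effect of over 55% in size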
Target sequence (P08659 whole entry, looked up): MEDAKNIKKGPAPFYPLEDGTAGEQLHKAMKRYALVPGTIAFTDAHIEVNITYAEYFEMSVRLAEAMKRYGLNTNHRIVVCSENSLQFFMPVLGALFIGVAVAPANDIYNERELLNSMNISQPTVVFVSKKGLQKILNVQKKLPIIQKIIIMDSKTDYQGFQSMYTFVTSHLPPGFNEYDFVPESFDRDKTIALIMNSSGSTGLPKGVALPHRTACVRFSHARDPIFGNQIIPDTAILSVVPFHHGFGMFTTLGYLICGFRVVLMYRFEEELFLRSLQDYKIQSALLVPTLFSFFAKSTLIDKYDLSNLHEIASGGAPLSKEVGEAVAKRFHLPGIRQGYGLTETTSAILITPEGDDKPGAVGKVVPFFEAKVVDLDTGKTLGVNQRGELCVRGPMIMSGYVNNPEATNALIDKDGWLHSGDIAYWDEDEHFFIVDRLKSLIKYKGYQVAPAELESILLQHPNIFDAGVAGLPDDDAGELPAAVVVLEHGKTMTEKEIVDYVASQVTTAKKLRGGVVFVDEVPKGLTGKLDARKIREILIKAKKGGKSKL
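Biochemical qHTS of compounds, final roughly 60 µM downward over six points, against 10 nM purified firefly luciferase using Km concentrations of substrates (10 uM D-luciferin, 10 uM ATP) in Tris acetate pH 7.5 buffer; luminescence output.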
Active calls of the source: *; ? = inconclusive; / = no result shown; [ ] = dose if it differs, or a comment. Calls come from the whole dose curve; as a rule, active = well fitted curve in the direction sought with a large enough effect; inconclusive = small, poorly fitted or top-dose-only effect, or another doubt; inactive = no such curve, though single readings can be large; an effect the other way counts as inactive or inconclusive. Potency is the fitted concentration of half-maximal effect.

SMILES	Rab9 promoter act	ELG1 repair inh	NPC1 prom act	ELG1 genotox	SMN2 splice up	FLuc counter
COC(=O)c1ccc(COc2ccc(/C=N/N3CCN(C)CC3)cc2)cc1	1.12µM*	?	?	?	5.62µM*	23.9µM*
CCOc1ccccc1CNC(=O)C(C)n1nc(C)c2c(C)n(-c3ccccc3)nc2c1=O (stereo unspecified)	0.4%	?	-7.5%	-7.6%	/	-1.2%
O=C(COc1ccccc1[N+](=O)[O-])OCC(=O)N1CCC(Cc2ccccc2)CC1	-4.7%	-8.8%	1.2%	0.0%	0.1%	-1.2%
CN(CC(=O)Nc1cccc(F)c1)C(=O)c1ccc2c(c1)OCCO2	-4.8%	?	-0.3%	16.1%	/	?
CCOc1ccc(N2C(=O)/C(=C/c3ccccc3)N=C2SC)cc1	?	?	3.55µM*	?	-11.1%	-8.5%
Oc1ccc(C=Nc2ccccc2-c2nc3ccccc3[nH]2)cc1	13.4%	?	?	9.4%	12.6µM*	26.9µM*
O=C(NNC(=S)Nc1ccccc1Cl)c1ccccc1Cl	-6.2%	-15.4%	4.2%	-3.2%	/	-16.5%
O=C(c1ccc(Cl)cc1)N1CCN(CCOc2ccccc2)CC1	-3.9%	-22.2%	2.7%	-13.9%	/	-2.7%
COc1ccc(C2C(C(=O)Nc3ccc(C)cc3C)=C(C)Nc3nc4ccccc4n32)c(OC)c1 (stereo unspecified)	/	/	/	/	-21.0%	2.8%
Cc1ccnc(NC(=O)CCC(=O)c2cccs2)c1	?	?	?	?	/	0.338µM*
CCOC(=O)C(=Cc1cc(=O)c(OC)co1)C(=O)OCC	-35.1%	5.8µM*	-22.2%	-13.5%	-109.3%	?
O=[N+]([O-])c1ccc(N/N=C/c2cccc(O)c2O)cc1	1.0%	3.5%	-3.4%	11.6µM*	/	16.9µM*
Cc1ccccc1NC(=O)c1ccc(NC(=O)c2ccco2)cc1	13.2%	?	12.4%	?	1.1%	?
CCCCN(C)C(=O)c1cn(-c2cccc(OC)c2)c(=O)c2ccccc12	-1.1%	13.5%	2.8%	0.6%	/	-0.5%
CC(=O)c1cccc(OCc2cc(C(=O)N3CCSCC3)no2)c1	3.16µM*	?	?	9.2µM*	/	10.7µM*
C/C(=N\NC(=O)c1ccc(O)cc1)c1ccc(NC(=O)Cc2ccccc2)cc1	25.1%	?	?	?	/	-13.5%
Cc1cccc(OCCCCCN2CCOCC2)c1C	2.5%	-17.8%	8.5%	-2.3%	/	2.4%
CC(C)Oc1ccccc1/C=N/NC(=O)c1ccccc1Cl	-0.4%	5.4%	25.6%	0.5%	/	?
O=C(c1ccco1)N1N=C(c2cccs2)CC1c1cc([N+](=O)[O-])ccc1O (stereo unspecified)	-0.1%	3.5%	11.2%	10.4%	/	16.9µM*
CCOc1ccc2oc(C(=O)Nc3ccc(N4CCOCC4)cc3)c(C)c2c1	/	/	/	/	-29.8%	13.5µM*
Fc1ccc(-c2nc3ccccc3[nH]2)cc1	2.51µM*	?	2.51µM*	?	10µM*	12µM*
CN(C(=O)COc1ccccc1)c1nc(-c2ccc(F)cc2)cs1	-1.2%	8.5%	-3.7%	3.9%	0.5%	-6.9%
C#CC(C)(CC)NC(=O)c1cnn2c(C(F)F)cc(-c3ccccc3OC)nc12 (stereo unspecified)	/	/	/	/	/	0.4%
N#Cc1c(Cl)nsc1NC(=O)c1ccccc1	-22.6%	2.91µM*	-14.8%	-2.2%	-41.9%	15.1µM*
O=C(CSc1ccc2nnc(CCNC(=O)c3ccccc3)n2n1)Nc1ccccc1	0.5%	14.5%	-2.7%	1.7%	-17.3%	-1.7%
SMILES	Rab9 promoter act	ELG1 repair inh	NPC1 prom act	ELG1 genotox	SMN2 splice up	FLuc counter
COc1ccccc1NC(=O)c1ccc(NC(=O)CN2CCCC2)cc1	4.5%	-3.0%	-0.5%	0.1%	14.3%	-1.7%
CC(C)N=c1scc(-c2cccs2)n1/N=C/c1ccc(O)c(O)c1O	5.1%	?	2.1%	?	3.4%[1.84 µM]	23.9µM*
Cc1cccc(C)c1NC(=O)CNC(=O)c1cccnc1	4.5%	-5.7%	1.9%	-4.9%	/	0.2%
CCOc1ccc(NC(=O)c2ccc3c(SCC(=O)O)c4c(nc3c2)CCCC4)cc1	-2.8%	8.7%	0.5%	0.6%	4.8%	16.9µM*
COc1ccc(NC(=O)c2ccccc2F)cc1Cl	2.24µM*	?	2.24µM*	9.2µM*	?	9.53µM*
CCOc1ccc(NC(=O)c2cn(-c3ccc(OCC)cc3)c(=O)c3cc(OC)c(OC)cc23)cc1	-1.2%	?	1.8%	2.4%	3.4%	8.2%
CSCCC1NC(=O)N(CC(=O)Nc2ccc(N3CCCCC3)cc2)C1=O (stereo unspecified)	-5.6%	?	11.2%	0.6%	-9.1%	12µM*
Cc1ccccc1OCc1nnc(SCC(=O)Nc2ccc3c(c2)OCO3)n1C	-5.5%	0.0%	-3.0%	15.8%	-10.5%	1.1%
O=c1cc(CSc2nnc(NC3CCCCC3)s2)nc2sccn12	2.8%	11.4%	-1.9%	2.1%	6.4%	-7.9%
COc1ccc(-c2noc(C3CCCN(C(=O)c4cccc(F)c4)C3)n2)cc1 (stereo unspecified)	-1.8%	-28.2%	-3.8%	-7.7%	/	-9.4%
CCC(C)(C)NC(=O)C(c1cccn1C)N(C(=O)Cn1nnc2ccccc21)c1ccc(OC)cc1OC (stereo unspecified)	-4.6%	-1.2%	-2.1%	-1.0%	5.7%	-0.2%
Cc1ccc(NC(=S)NC(=O)C2CC2)c(C)c1	?	?	?	20.6µM*	/	15.1µM*
CC(=O)Nc1cccc(C(=O)NCCc2ccco2)c1	?	?	?	23.1µM*	/	?
CCOc1cnn(-c2ccccc2)c(=O)c1Cl	1.8%	?	0.9%	?	/	2.0%
CCCCNC(=O)c1cn(-c2ccc(OCC)cc2)c(=O)c2cc(OC)c(OC)cc12	-2.4%[1.84 µM]	23.1µM*	1.3%	-13.4%	4.7%	-1.7%
O=C(O)c1ccc(NCc2nc3ccccc3n2Cc2ccccc2)cc1	1.8%	0.0%	0.4%	1.5%	/	-4.0%
CCOc1ccc(NC(=O)c2ccc3c(=O)n4c(nc3c2)CCCCC4)cc1	-8.5%	-25.5%	-8.6%	-3.5%	5.8%	2.9%
CC(=O)Nc1cccc(NC(=O)c2ccco2)c1	-0.4%	1.5%	0.3%	-0.6%	21.6%	-10.9%
Cc1cccnc1NC(=O)c1ccc2c(c1)OCCO2	?	?	1.1%	16.4µM*	/	13.5µM*
COc1ccc(C2(O)CCN(CC(=O)Nc3nc(-c4ccccc4)cs3)CC2)cc1	-3.2%	23.1µM*	-5.8%	-9.7%	-52.6%	-16.1%

Compound activity deposited in PubChem by National Center for Advancing Translational Sciences (NCATS).
